Measurements reported in PubChem BioAssay (Tox21).
Unmarked numbers belong to inactive results. Records with an inconclusive call do not appear. A call without a number means that no potency is given here. Active and inactive are the calls of the source. Unless noted, the call rests on the fitted dose curve; in most records, active means well fitted curve in the direction sought with a large enough effect in the repeat runs; inconclusive means weak or mixed curves; inactive means no such curve, though single readings can be large; an effect the other way counts as inactive or inconclusive.

Legend:
[1] = A CellTox Green Cytotoxicity Assay to monitor cytotoxicity in HEK293 cells - 32 hour (AID 1224881); further: nearly all actives have a fitted effect of over 40% in size
Method in brief: (§1)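 Dead-cell fluorescence measured kinetically: asymmetric cyanine dye, HEK293, 600 cells/well, 5 h settle, 23 nL cpd/DMSO, 37 C, reads 0–40 h every 8 h.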

[2] = A CellTox Green Cytotoxicity Assay to monitor cytotoxicity in HepG2 cells - 0 hour (AID 1224882); further: nearly all actives have a fitted effect of over 35% in size
Method in brief: (§2)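 First, HepG2 cells (600/well) mixed with reagent were plated; second, after 5 h at 37 C they received compounds via pintool; third, fluorescence was measured at 0 h through 40 h at 8 h intervals.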

[3] = A CellTox Green Cytotoxicity Assay to monitor cytotoxicity in HepG2 cells - 32 hour (AID 1224883); further: nearly all actives have a fitted effect of over 50% in size
Method in brief: as §2

[4] = A CellTox Green Cytotoxicity Assay to monitor cytotoxicity in HEK293 cells - 8 hour (AID 1224884); further: nearly all actives have a fitted effect of over 35% in size
Method in brief: as §1

[5] = qHTS RealTime-Glo MT Cell Viability Assay in HepG2 cells - 16 hour (AID 1224885); further: nearly all actives have a fitted effect of over 50% in size
Method in brief: (§3)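 Cell number in HepG2 cultures estimated from NanoLuc luminescence generated by metabolic reduction of a prosubstrate by living cells. The homogeneous, nonlytic format allowed repeated reads at 0, 8, 16, 24, 32 and 40 h of compound exposure.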

[6] = qHTS RealTime-Glo MT Cell Viability Assay in HEK293 cells - 24 hour (AID 1224886); further: top concentration of the series differs between compounds; nearly all actives have a fitted effect of over 50% in size
Method in brief: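 Homogeneous bioluminescent viability format in HEK293 cells (600 cells/well). Following 5 h at 37 C/5% CO2, 23 nL compound was pintooled; the signal was measured repeatedly during 40 h incubation.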

[7] = qHTS RealTime-Glo MT Cell Viability Assay in HEK293 cells - 8 hour (AID 1224887); further: top concentration of the series differs between compounds; nearly all actives have a fitted effect of over 50% in size
Method in brief: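 600 HEK293 cells per well, dispensed already mixed with RealTime-Glo MT reagents. Compound dosing came 5 h later. The same wells were read for luminescence at 0, 8, 16, 24, 32 and 40 h of exposure at 37 C.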

[8] = A CellTox Green Cytotoxicity Assay to monitor cytotoxicity in HEK293 cells - 16 hour (AID 1224888); further: nearly all actives have a fitted effect of over 35% in size
Method in brief: as §1

[9] = A CellTox Green Cytotoxicity Assay to monitor cytotoxicity in HepG2 cells - 8 hour (AID 1224890); further: nearly all actives have a fitted effect of over 45% in size
Method in brief: as §2

[10] = qHTS assay to identify small molecule antagonists of the estrogen receptor alpha (ER-alpha) signaling pathway using the BG1 cell line in the presence of 0.1 nM 17-beta-estradiol - cell viability counter screen (AID 1259241); further: nearly all actives have a fitted effect of over 40% in size
Method in brief: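 Cytotoxicity counter-screen: live-cell protease activity measured by fluorescence (30 min reagent step) in the same wells. Cells were VM7Luc4E2 with endogenous ER-alpha and ERE-driven luciferase, treated 22 hr at 37C alongside 0.1 nM 17beta-estradiol final.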

[11] = qHTS assay to identify small molecule antagonists of the androgen receptor (AR) signaling pathway using the MDA cell line in the presence of 0.5 nM R1881 - cell viability counter screen (AID 1259242); further: nearly all actives have a fitted effect of over 45% in size
Method in brief: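 qHTS format. MDA-kb2 (MMTV-luc, AR/GR responsive) + cpd + 0.5 nM R1881 final, 16 hr 37C/0% CO2 → CellTiter-Fluor 30 min → fluorescence intensity.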

[12] = target: Estrogen receptor (Homo sapiens) (UniProt P03372); assay: qHTS assay to identify small molecule antagonists of the estrogen receptor alpha (ER-alpha) signaling pathway using the BG1 cell line in the presence of 0.1 nM 17-beta-estradiol (AID 1259244); further: nearly all actives have a fitted effect of over 50% in size; further: potency means the concentration at half of the fitted maximal effect
Chain of Estrogen receptor (Homo sapiens) (P03372 whole entry, looked up): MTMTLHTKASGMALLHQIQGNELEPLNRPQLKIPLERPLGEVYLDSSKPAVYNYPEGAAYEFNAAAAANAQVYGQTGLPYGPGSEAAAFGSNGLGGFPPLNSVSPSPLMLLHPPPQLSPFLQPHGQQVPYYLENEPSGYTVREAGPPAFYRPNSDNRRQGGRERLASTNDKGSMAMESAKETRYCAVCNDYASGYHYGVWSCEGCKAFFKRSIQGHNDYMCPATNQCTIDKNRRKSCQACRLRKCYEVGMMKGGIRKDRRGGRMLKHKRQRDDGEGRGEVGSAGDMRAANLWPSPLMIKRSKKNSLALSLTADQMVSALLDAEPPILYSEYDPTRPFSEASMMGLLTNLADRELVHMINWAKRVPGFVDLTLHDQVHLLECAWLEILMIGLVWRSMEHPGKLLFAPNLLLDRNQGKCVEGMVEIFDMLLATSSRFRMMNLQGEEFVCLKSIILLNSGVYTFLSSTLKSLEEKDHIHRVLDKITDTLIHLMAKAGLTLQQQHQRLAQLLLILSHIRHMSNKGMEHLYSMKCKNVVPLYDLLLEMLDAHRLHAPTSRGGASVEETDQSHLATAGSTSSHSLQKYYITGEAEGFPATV
Method in brief: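 Reporter is a stably transfected luciferase under four estrogen responsive elements in VM7Luc4E2 cells expressing native full-length ER-alpha; inhibition of 0.1 nM (final) 17beta-estradiol-driven signal over 22 h is read by luminescence.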

[13] = qHTS assay to identify small molecule phospholipidosis (PLD) inducers (AID 1259344; active means well fitted curve in the direction sought with a large enough effect; an effect the other way counts as inactive or inconclusive)
Method in brief: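 Accumulated phospholipid, stained red by LipidTOX during 24 h compound treatment of HepG2 cells at 37 C, is quantified from images as pit number and intensity, normalised per cell using Hoechst-stained nuclei.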

[14] = qHTS assay to identify small molecule HDAC inhibitors (AID 1259364);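 further: wild-type HCT-116 cells with endogenous class I/II HDAC activity; top concentration of the series differs between compounds; nearly all actives have a fitted effect of over 45% in size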
Method in brief: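 Quantitative high-throughput format: overnight-seeded HCT-116 cells got compounds for 2 hr at 37C; HDAC-Glo I/II reagent added, 30 min RT, luminescence measured.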

[15] = qHTS assay to identify small molecule HDAC inhibitors - cell viability counter screen (AID 1259365)
Method in brief: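 CellTiter-Glo luminescence (30 min, room temperature) reported viability after a 2 h compound exposure at 37 C. Cells: wild-type HCT-116, 1,500 per well, seeded the night before.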

[16] = qHTS assay to identify small molecule agonists of the sonic hedgehog signaling (Shh) pathway - cell viability counter screen (AID 1259366); further: nearly all actives have a fitted effect of over 50% in size
Method in brief: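 Cytotoxicity counter screen: CellTiter-Fluor reagent added after 23 h compound exposure, then 1 h at 37C and fluorescence read. Cells were 3T3 Gli1-Luc, seeded 2,000 per well and dosed 4 h post-plating.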

[17] = qHTS assay to identify small molecule antagonists of the sonic hedgehog signaling (Shh) pathway - cell viability counter screen (AID 1259367); further: nearly all actives have a fitted effect of over 55% in size
Method in brief: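 CellTiter-Fluor signal in conditioned medium-stimulated 3T3 Gli1-Luc cells, 23 hr compound exposure, 37C.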

[18] = qHTS assay to identify small molecule agonists of the sonic hedgehog signaling (Shh) pathway (AID 1259368; calls by dose curve;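 further: NIH/3T3-derived 3T3Gli1-Luc cells carrying a stable Gli1-driven firefly luciferase reporter; series mostly up to about 92 µM; nearly all actives have a fitted effect of over 15% in size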)
Method in brief: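 Quantitative high-throughput format using a Gli1-driven firefly luciferase reporter line derived from NIH/3T3 cells. After a 24 hr compound treatment at 37 C and 5% CO2, luminescence reported Gli1 response element activity.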

[19] = qHTS RealTime-Glo MT Cell Viability Assay in HepG2 cells - 0 hour (AID 1224889); further: nearly all actives have a fitted effect of over 50% in size
Method in brief: as §3

[20] = target: Androgen receptor (Homo sapiens) (UniProt P10275); assay: qHTS assay to identify small molecule antagonists of the androgen receptor (AR) signaling pathway using the MDA cell line in the presence of 0.5 nM R1881 (AID 1259243); further: nearly all actives have a fitted effect of over 50% in size
Chain of Androgen receptor (Homo sapiens) (P10275 whole entry, looked up): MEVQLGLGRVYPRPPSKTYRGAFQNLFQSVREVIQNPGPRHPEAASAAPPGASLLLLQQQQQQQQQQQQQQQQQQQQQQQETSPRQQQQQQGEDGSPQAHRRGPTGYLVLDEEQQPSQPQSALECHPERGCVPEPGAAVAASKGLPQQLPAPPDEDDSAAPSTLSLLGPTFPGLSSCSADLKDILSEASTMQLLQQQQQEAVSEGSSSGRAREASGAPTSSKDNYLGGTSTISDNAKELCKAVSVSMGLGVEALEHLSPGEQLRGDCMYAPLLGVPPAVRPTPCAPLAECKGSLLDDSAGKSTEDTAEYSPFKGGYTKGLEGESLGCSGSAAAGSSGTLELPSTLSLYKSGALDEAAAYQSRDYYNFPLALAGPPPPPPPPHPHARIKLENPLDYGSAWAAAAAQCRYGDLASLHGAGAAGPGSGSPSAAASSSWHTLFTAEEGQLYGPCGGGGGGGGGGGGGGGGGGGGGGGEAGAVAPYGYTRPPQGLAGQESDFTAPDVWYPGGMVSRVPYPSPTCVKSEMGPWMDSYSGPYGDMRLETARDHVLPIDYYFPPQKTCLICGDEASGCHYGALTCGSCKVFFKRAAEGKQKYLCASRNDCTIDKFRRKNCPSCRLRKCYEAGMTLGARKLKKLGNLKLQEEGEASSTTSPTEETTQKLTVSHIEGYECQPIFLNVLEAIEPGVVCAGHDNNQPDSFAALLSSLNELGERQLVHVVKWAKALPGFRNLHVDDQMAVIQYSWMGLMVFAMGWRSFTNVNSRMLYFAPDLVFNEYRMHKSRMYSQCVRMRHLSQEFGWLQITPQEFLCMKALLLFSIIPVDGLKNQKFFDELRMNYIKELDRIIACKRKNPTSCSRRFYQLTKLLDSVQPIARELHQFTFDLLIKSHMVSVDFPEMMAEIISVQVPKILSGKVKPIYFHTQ
Method in brief: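 Antagonist mode quantitative HTS in MDA-kb2 MMTV-luciferase cells, agonist R1881 at 0.5 nM final, 16 hr exposure at 37C and 0% CO2, luminescent detection.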

Q: With `O=C(CS)Nc1ccccc1` as the compound, how does the Potency [1] read?
A: inactive

Q: What about the Potency [2] of the same compound?
A: inactive

Q: What about the Potency [3] of the same compound?
A: inactive

Q: What about the Potency [4] of the same compound?
A: inactive

Q: And the Potency [5]?
A: inactive

Q: What about the Potency [6] of the same compound?
A: inactive

Q: And the Potency [7]?
A: inactive

Q: What about the Potency [8] of the same compound?
A: inactive

Q: And the Potency [9]?
A: inactive

Q: What about the Potency [10] of the same compound?
A: inactive

Q: And the Potency [11]?
A: inactive

Q: What about the Potency [12] of the same compound?
A: inactive

Q: What about the PLD induction [13] of the same compound?
A: 0.942% [at 7.66 µM]

Q: And the Potency [14]?
A: inactive

Q: What about the Potency [15] of the same compound?
A: inactive

Q: And the Potency [16]?
A: inactive

Q: And the Potency [17]?
A: inactive

Q: And the outcome [18]?
A: inactive

Q: Which Potency [1] does the source give for `C/C=C(/C(=C/C)c1ccc(OC(C)=O)cc1)c1ccc(OC(C)=O)cc1` here?
A: inactive

Q: And the Potency [2]?
A: inactive

Q: What about the Potency [3] of the same compound?
A: inactive

Q: What about the Potency [4] of the same compound?
A: inactive

Q: And the Potency [5]?
A: inactive

Q: And the Potency [6]?
A: inactive

Q: And the Potency [8]?
A: inactive

Q: And the Potency [19]?
A: inactive

Q: What about the Potency [9] of the same compound?
A: inactive

Q: What about the Potency [10] of the same compound?
A: inactive

Q: And the Potency [11]?
A: inactive

Q: And the Potency [12]?
A: inactive

Q: What about the Potency [15] of the same compound?
A: inactive

Q: And the Potency [17]?
A: inactive

Q: What about the outcome [18] of the same compound?
A: inactive

Q: Which Potency [1] does the source give for `CN(C)CCN(Cc1ccsc1)c1ccccn1` here?
A: inactive

Q: What about the Potency [2] of the same compound?
A: inactive

Q: And the Potency [3]?
A: inactive

Q: What about the Potency [4] of the same compound?
A: inactive

Q: And the Potency [5]?
A: inactive

Q: And the Potency [6]?
A: inactive

Q: And the Potency [7]?
A: inactive

Q: And the Potency [19]?
A: inactive

Q: What about the Potency [9] of the same compound?
A: inactive

Q: What about the Potency [10] of the same compound?
A: inactive

Q: And the Potency [11]?
A: inactive

Q: What about the Potency [20] of the same compound?
A: inactive

Q: What about the Potency [12] of the same compound?
A: inactive

Q: And the Potency [14]?
A: inactive

Q: What about the Potency [16] of the same compound?
A: inactive

Q: What about the Potency [17] of the same compound?
A: inactive

Q: And the outcome [18]?
A: inactive

Q: With `CCC(C)(C)CC` as the compound, how does the Potency [1] read?
A: inactive

Q: And the Potency [2]?
A: inactive

Q: And the Potency [3]?
A: inactive

Q: What about the Potency [4] of the same compound?
A: inactive

Q: And the Potency [5]?
A: inactive

Q: And the Potency [6]?
A: inactive

Q: What about the Potency [7] of the same compound?
A: inactive

Q: What about the Potency [8] of the same compound?
A: inactive

Q: And the Potency [9]?
A: inactive

Q: And the Potency [10]?
A: inactive

Q: What about the Potency [11] of the same compound?
A: inactive

Q: What about the Potency [14] of the same compound?
A: inactive

Q: What about the Potency [16] of the same compound?
A: inactive

Q: What about the Potency [17] of the same compound?
A: inactive

Q: What about the outcome [18] of the same compound?
A: inactive

Q: With `C[C@H]1C[C@H]2[C@@H]3CCC4=CC(=O)C=C[C@]4(C)[C@@]3(Cl)[C@@H](O)C[C@]2(C)[C@@]1(O)C(=O)CO` as the compound, how does the Potency [1] read?
A: inactive

Q: And the Potency [2]?
A: inactive

Q: And the Potency [3]?
A: inactive

Q: And the Potency [4]?
A: inactive

Q: And the Potency [5]?
A: inactive

Q: And the Potency [6]?
A: inactive

Q: And the Potency [7]?
A: inactive

Q: And the Potency [19]?
A: inactive

Q: And the Potency [9]?
A: inactive

Q: What about the Potency [10] of the same compound?
A: inactive

Q: What about the Potency [11] of the same compound?
A: inactive

Q: And the Potency [12]?
A: inactive

Q: And the Potency [13]?
A: inactive

Q: What about the Potency [14] of the same compound?
A: inactive

Q: What about the Potency [15] of the same compound?
A: inactive

Q: What about the Potency [16] of the same compound?
A: inactive

Q: What about the Potency [17] of the same compound?
A: inactive

Q: And the outcome [18]?
A: inactive

Q: Which results are given for `CCC(Cl)CCC(Cl)C(Cl)CC(Cl)C(Cl)C(Cl)CCl` (stereo not given)?
A: Potency [1]: inactive; Potency [2]: inactive; Potency [3]: inactive; Potency [4]: inactive; Potency [5]: inactive; Potency [6]: inactive; Potency [7]: inactive; Potency [8]: inactive; Potency [19]: inactive; Potency [9]: inactive; Potency [11]: inactive; Potency [14]: inactive; Potency [15]: inactive; Potency [16]: inactive; Potency [17]: inactive; outcome [18]: inactive

Q: With `C=C(C)C(=O)OCCOCC` as the compound, how does the Potency [1] read?
A: inactive

Q: And the Potency [2]?
A: inactive

Q: And the Potency [3]?
A: inactive

Q: And the Potency [4]?
A: inactive

Q: What about the Potency [5] of the same compound?
A: inactive

Q: And the Potency [6]?
A: inactive

Q: What about the Potency [8] of the same compound?
A: inactive

Q: What about the Potency [19] of the same compound?
A: inactive

Q: What about the Potency [9] of the same compound?
A: inactive

Q: What about the Potency [11] of the same compound?
A: inactive

Q: What about the Potency [12] of the same compound?
A: 54.7 µM (active)

Q: And the Potency [14]?
A: inactive

Q: And the Potency [15]?
A: inactive

Q: What about the Potency [17] of the same compound?
A: inactive

Q: And the outcome [18]?
A: inactive

Q: Which results are given for `COC(=O)c1ccc(I)cc1S(=O)(=O)NC(=O)Nc1nc(C)nc(OC)n1`?
A: Potency [1]: inactive; Potency [2]: inactive; Potency [3]: inactive; Potency [4]: inactive; Potency [5]: inactive; Potency [6]: inactive; Potency [7]: inactive; Potency [19]: inactive; Potency [9]: inactive; Potency [10]: inactive; Potency [11]: inactive; Potency [14]: inactive; Potency [15]: inactive; Potency [16]: inactive; Potency [17]: inactive; outcome [18]: inactive
